# Screening data deposited in PubChem by several laboratories.
# MsrA act: bovine MsrA enzyme activators, primary screen, biochemical, absorbance, HTS; purified bovine MsrA, absorbance read-out; hit rate 0.3% among 360,000; Methionine sulfoxide reductase A (Bos taurus); activation, % at 10.6 µM; in the data active = activation above about 7.5%
# PKA-R2B act: activators of PKA-R2B holoenzyme, primary screen, biochemical, fluorescence polarization, Cy5-IP20, human; cAMP-dependent protein kinase catalytic subunit beta (Homo sapiens) + cAMP-dependent …; PKA-R2B holoenzyme dissociation; R2B truncated from residue 108, S112A mutant; 0% DMSO only, 100% 113 µM cGMP; activation, % at 11.4 µM; hit rate 0.079% among 340,000;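 active = activation above a cutoff set at the mean over all compounds plus 3 SD, cut at about 18% in these data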;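 note: higher means more holoenzyme dissociation and a rise in polarization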
# Target sequence (P31323 whole entry, looked up, other chains not shown, the tested form may be a part): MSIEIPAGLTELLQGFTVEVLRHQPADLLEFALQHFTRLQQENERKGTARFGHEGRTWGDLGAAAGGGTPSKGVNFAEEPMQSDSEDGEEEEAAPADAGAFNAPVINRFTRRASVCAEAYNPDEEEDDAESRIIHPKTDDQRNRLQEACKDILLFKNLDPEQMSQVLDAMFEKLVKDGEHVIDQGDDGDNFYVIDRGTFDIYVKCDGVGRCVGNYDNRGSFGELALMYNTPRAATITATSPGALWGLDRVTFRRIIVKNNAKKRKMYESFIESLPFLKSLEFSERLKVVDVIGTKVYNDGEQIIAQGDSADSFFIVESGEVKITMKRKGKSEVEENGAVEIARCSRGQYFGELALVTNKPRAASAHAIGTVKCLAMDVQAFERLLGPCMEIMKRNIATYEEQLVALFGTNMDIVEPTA
# MsrA inhibitor: bovine MsrA enzyme inhibitors, primary screen, biochemical, absorbance, HTS. Methionine sulfoxide reductase A (Bos taurus). purified bovine MsrA, absorbance read-out. inhibition, % at 15.5 µM. hit rate 0.75% among 360,000. AID 651718, 2012; in the data active = inhibition above about 4.5%
# Mot1-301 SUMO: yeast Mot1-301 growth rescue at high temperature, primary screen, SUMOylation pathway inhibitor project, S. cerevisiae, ATP luminescence, 38.5C; S. cerevisiae Mot1-301 growth rescue; percent above DMSO median, 100 means doubled; AID 2716, 2010; hit rate 1% among 320,000; growth rescue, % at 18.8 µM;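 active = every valid replicate shows activation above 250% relative to neutral control wells; inactive = the rest, any valid replicate at or below 250%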
# PKA-R1A activ: activators of PKA-R1A holoenzyme, primary screen, biochemical, fluorescence polarization, Cy5-IP20, bovine R1A, mouse PKAc; PKA-R1A dissociation; scaled: DMSO 0%, 113 µM cGMP 100%; hit rate 0.083% among 340,000; AID 504707, 2011; cAMP-dependent protein kinase type I-alpha regulatory subunit (Bos taurus) + …; activation, % at 11.4 µM;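 active = percent activation above the mean of all tested compounds plus 3 SD, cut at about 19% in these data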;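 note: higher means more PKAc released from R1A so a rise in polarization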
# Hits are given with their value; . = inactive; / = no result given. Rows were chosen to be rich in hits. Some 2% of all compounds tested hit in one or more screens of this group.
SMILES,MsrA act,PKA-R2B act,MsrA inhibitor,Mot1-301 SUMO,PKA-R1A activ
CN(C)c1ccc(C=c2c3ccccc3n3c2cc(-c2ccc(Cl)cc2)[n+]3C)cc1,14,.,.,/,.
COCC(C)n1c(SCC(=O)NNC(=O)c2ccc(F)cc2)nc2ccccc2c1=O (stereo unspecified),.,.,.,346,.
COc1ccc(C(=O)C(=NNc2ccccc2)c2ccc(OC)cc2)cc1,.,.,.,/,.
C/C(=N\NC(=O)Cn1ccc(C(F)(F)F)n1)c1ccc(N2CCOCC2)cc1,.,.,.,.,.
COC(=O)C1=C(C)N(Cc2ccccc2C(F)(F)F)C(=NCc2ccc(OC)cc2)NC1c1cccc(Cl)c1 (stereo unspecified),/,/,.,/,/
COc1cccc2cc(-c3cc(=O)oc4ccc(OCC(C)=O)cc34)oc12,.,.,9.5,.,.
O=C(N/N=C/CCc1ccccc1)c1ccc(CN2c3cccc4cccc(c34)S2(=O)=O)cc1,.,.,.,.,.
Cc1cc2cc(C(c3nnnn3CC3CCCO3)N3CCCc4ccccc43)c(=O)[nH]c2cc1C (stereo unspecified),.,.,4.6,/,.
CCN(CC)c1ccc(N=Cc2ccc(N(CC)CC)cc2O)cc1,.,.,4.6,.,.
COC(=O)N1Cc2ccnnc2CC1c1ccccc1-c1ccc(F)cc1 (stereo unspecified),/,/,.,/,/
CCc1c(C2(O)CCCCC2)[nH]c2cc(C(F)(F)F)ccc12,.,.,/,325,.
COc1cc(NC(=O)COC(=O)CCCC2=NS(=O)(=O)c3ccccc3N2)cc(OC)c1,.,.,.,333,.
CN1NC(=O)c2ccccc2NC1=S,/,/,.,/,/
C[C@@H]1ON(C)[C@H]2C[C@H]3c4[nH]c5c(-c6ccccc6F)cccc5c4CCN3C(=O)[C@@H]12,/,/,.,/,/
CCOC(=O)C1=CCN(S(=O)(=O)c2ccc(Cl)cc2)C1c1ccc(Br)cc1 (stereo unspecified),/,/,.,/,/
CCN1CCN(C2=C(NS(=O)(=O)c3ccccc3)C(=O)c3ccccc3C2=O)CC1,.,.,.,.,.
COc1ccc(C(C)(NC(C)=O)c2nc(/C=C/c3ccccc3)cs2)cc1 (stereo unspecified),.,/,.,/,/
CC(c1ccco1)N(C(=O)c1ccccc1NS(=O)(=O)c1cc([N+](=O)[O-])ccc1Cl)c1ccccn1 (stereo unspecified),.,.,.,402,.
COc1ccc(C(=O)NCCS(=O)(=O)N2CCc3ccccc3C2)cc1,.,.,.,530,.
CSCC[C@H](NC(=O)[C@@H]1Cc2c([nH]c3ccccc23)C2c3ccccc3C(=O)N21)C(=O)NCC1CCCO1 (stereo partly specified),.,.,.,793,.
CN(NC(=O)C(=O)NCc1ccco1)C(=O)NC1CCCCC1,/,/,.,/,/
O=C(N/N=C/C=C/c1ccccc1)c1cc(C2CC2)[nH]n1,.,.,.,.,.
O=C(N[C@H](C(=O)N1CCC[C@H]1C(=O)NC1CCCC1)C1CCCCC1)c1cccs1,/,/,.,/,/
CC(=O)NC(CC(=O)NCCN1C(=O)S/C(=C\c2ccccc2)C1=O)c1ccccc1 (stereo unspecified),.,.,4.6,.,.
CCC(=O)N1c2ccccc2NC2=C(C(=O)CC(c3ccco3)C2)C1c1ccco1 (stereo unspecified),.,.,4.6,.,.
SMILES,MsrA act,PKA-R2B act,MsrA inhibitor,Mot1-301 SUMO,PKA-R1A activ
COc1cc(NS(=O)(=O)c2ccc(C)cc2)c2ncccc2c1,.,.,.,/,.
OC(Cn1ccnc1)c1ccc(Cl)cc1Cl (stereo unspecified),.,.,.,.,.
COc1ccc(-c2cc(C#N)nc(Cl)n2)cc1,.,.,5.1,.,.
CO/N=C/NC(=O)NOCc1ncc(C(F)(F)F)cc1Cl,.,.,.,.,.
Cn1cc(S(=O)(=O)N2CCCC2)cc1C(=O)Nc1cccc(C(F)(F)F)c1,.,.,.,333,.
COCCNC(=O)c1c(N)[nH]c(C(=O)c2ccc(Br)cc2)c1-c1ccc(Br)cc1,/,/,.,/,/
O=C(NCCCNc1ccc(C(F)(F)F)cc1[N+](=O)[O-])c1cc(F)c(F)cc1Cl,8.7,.,.,.,.
C=CCn1c(C)cc(C(=O)COC(=O)c2ccc(N)c([N+](=O)[O-])c2)c1C,.,.,.,771,.
CC(=O)Nc1ccc(S(=O)(=O)NNc2ccc([N+](=O)[O-])cc2)cc1,.,.,.,296,.
CC(=O)c1ccc(S(=O)(=O)NCC2CCN(C(=O)C(=O)c3cc4ccccc4o3)CC2)cc1,/,/,.,/,/
O=[N+]([O-])c1ccc(/C=N/n2cnc3ccccc32)s1,18,.,.,378,.
CCCCCCCCN1C(=O)[C@@H](CC(=O)NCc2cccc(C(F)(F)F)c2)C[C@@]2(C(=O)OC)C1=C[C@H](C1CCCC1)O[C@@H]2C,/,/,.,/,/
CC(C)(C)C(=O)/C(=C\c1ccc([N+](=O)[O-])cc1)n1cncn1,/,/,/,330,/
COCCNCc1ccc(C(C)C)cc1,.,.,.,.,.
O=C(Nc1ccc(C(=O)O)cc1)/C(=C\C=C\c1ccccc1)NC(=O)c1ccccc1Cl,.,.,5.8,.,.
CN(C)S(=O)(=O)c1ccc(/C(O)=C2/C(=O)C(=O)N(CCN3CCCCC3)C2c2cccnc2)cc1 (stereo unspecified),.,.,4.9,/,.
Cc1nnc(NC(=O)c2ccccc2Br)s1,.,.,.,302,.
O=C(Nc1cccc(S(=O)(=O)N2CCCC2)c1)c1cccc(OC(F)F)c1,.,.,.,353,.
O=C(C[n+]1cc(-c2ccccc2)n2c1CCC2)N1c2ccccc2Sc2ccccc21,.,.,.,.,.
CCOC(=O)C1=C(C(=O)OCC)C2N(Cc3ccc(Br)cc3)c3ccccc3[C@@]23C[C@@H](C(=O)OC)N(S(=O)(=O)c2ccc(C(F)(F)F)cc2)C3=N1 (stereo partly specified),/,/,.,/,/
O=c1c2ccccc2sn1-c1nccs1,17,/,.,/,/
Nc1ccn([C@@H]2O[C@H](C(=O)N[C@H](Cc3ccccc3)C(=O)N3CCSC3)[C@@H](O)[C@H]2O)c(=O)n1,/,/,.,/,/
O=C1CCCCCN1CP(=O)(O)CCc1ccccc1,.,.,.,.,.
O=[N+]([O-])c1cc(C(F)(F)F)ccc1NC1CCN(Cc2ccccc2)C1 (stereo unspecified),.,.,.,262,.
CCOC(=O)C(C)c1c(C)[nH]c(=S)[nH]c1=O (stereo unspecified),.,.,.,.,.
SMILES,MsrA act,PKA-R2B act,MsrA inhibitor,Mot1-301 SUMO,PKA-R1A activ
COc1ccc(C(=O)N2CCC[C@H]2C(=O)N2CCC[C@@H]2C(=O)NCc2ccccc2)cc1F,/,/,.,/,/
COc1cccc2c(=O)c3ccoc3n(C)c12,.,.,.,350,.
C/C(=N\NC(N)=S)C1=CCC2C3CC[C@H]4CC(O)CC[C@]4(C)C3CC[C@]12C (stereo partly specified),.,.,.,348,.
Cc1ccc(NC(=S)N2CCCC(c3nc4ccccc4[nH]3)C2)cc1 (stereo unspecified),.,.,.,523,.
c1ccc(NCc2cccnc2)cc1,.,.,.,292,.
COC(=O)[C@]12C[C@H](CC(=O)NCCCN3CCCC3=O)C(=O)N(Cc3ccccc3)C1=C[C@H](C1CCCC1)O[C@@H]2C,/,/,.,/,/
O=C(NNc1ccccc1)C(=O)NNS(=O)(=O)c1ccc([N+](=O)[O-])cc1,.,.,.,368,.
O=C(C=Cc1ccc(OCc2ccccc2)cc1)c1c(F)cccc1F,/,/,.,/,/
